This note sets out measurements from PubChem BioAssay.

One test concerns the target Albumin (Bos taurus) (UniProt P02769). As to the kind of experiment: compounds binding labelled BSA control protein – biochemical, small-molecule microarray, Alexa647 label, 635/667 nm fluorescence, artefact control for SMM control protein annotation, profiling panel (AID 1118).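 Further: score merges 667 nm emission intensity and signal-to-noise per printed compound spot.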 The settings on record: BSA-A647 binding, fluorescence 635 nm, higher = more signal.
Test [1] in a line: probe aXIP binding to arrayed compounds – biochemical, NeuroSMM set, 635/667 nm fluorescence, primary screen (AID 1119).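 Further: probe is the protein aXip251-270 applied at 1 µg/mL to compound-printed slides; binding of probe to printed compounds measured as 667 nm fluorescence plus signal to noise.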 To be noted: small-molecule microarray, higher = more signal, called active from +8 up or from −8 down.
A short description of test [2]: probe aNOTCH3 binding on compound microarray – biochemical, small-molecule microarray, 635/667 nm fluorescence, primary screen (AID 1120).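 Further: probe is a biotin-tagged antibody raised against NOTCH3 rather than NOTCH3 protein; score merges spot fluorescence near 667 nm with spot signal to noise.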 To be noted: higher = more signal.
The nature of test [3]: probe aNOTCH2 binding on compound microarray – biochemical, small-molecule microarray, 635/667 nm fluorescence, primary screen (AID 1121).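 Further: score merges feature fluorescence read at 667 nm with its signal to noise.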 The settings on record: higher = more signal.
For test [4], the target named is Carbonic anhydrase 2 (Homo sapiens) (UniProt P00918). Kind of test: compounds binding carbonic anhydrase 2 – biochemical, small-molecule microarray, Alexa647-labelled CAII, profiling panel (AID 1122). The settings on record: CAII-A647 binding fluorescence, higher = more signal.
Test [5] can be described thus: COS7 lysate on small-molecule microarray, probe aHis, 635 nm (AID 1123).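 Further: z-score combines 667nm fluorescence intensity with signal-to-noise per printed compound spot.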 The settings on record: COS7 cell lysate, fluorescence, higher = more signal.
Test [6] is described as follows: probe aLAP1 signal on lysate-treated microarray – cell lysate, small-molecule microarray, COS7 lysate, primary screen (AID 1124).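 Further: lysate comes from COS7 cells expressing LAP1 and is applied at 0.3 µg/mL; score merges spot fluorescence near 667 nm with signal-to-noise over triplicate slides.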 The settings on record: probe aLAP1, fluorescence, higher = more signal.
The next test relates to Sam68 (KHDRBS1). Kind of test: compounds binding KHDRBS1 protein – biochemical, small-molecule microarray, 635 nm fluorescence, primary screen (AID 1125).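 Further: score merges 667 nm channel intensity with signal to noise over triplicate slides.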 To be noted: higher = more signal.
Test [7] has as its system Chordin-like protein 2 (CHRDL2). As to the kind of experiment: compounds binding chordin-like 2 – biochemical, small-molecule microarray, 635 nm fluorescence, primary screen (AID 1126).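 Further: printed compound slides probed with Chrdl2 protein at 4 µg/mL for 1 h at 4 C; score merges 667 nm emission intensity with signal to noise over three replicate slides.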 The settings on record: fluorescence 635 nm, higher = more signal.
Test [8] has as its target Concanavalin-A (Canavalia ensiformis) (UniProt P02866). Kind of test: compounds binding concanavalin A lectin – biochemical, small-molecule microarray, Alexa647 label, 635 nm, artefact control for SMM control protein annotation, primary screen (AID 1127).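 Further: z combines 667 nm emission intensity with signal-to-noise across three replicate slides.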 The settings on record: ConA-A647 binding fluorescence, higher = more signal.
A short description of test [9]: compounds binding Alexa647 anti-His antibody – biochemical, small-molecule microarray, 635 nm fluorescence, artefact control for SMM control protein annotation, primary screen (AID 1128).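 Further: score merges feature fluorescence with signal-to-noise for each printed compound spot.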 The settings on record: higher = more signal.
Test [10] relates to Human papillomavirus type 1a E7 protein (residues 1-88). Kind of test: HPV1a E7 small-molecule binders, primary screen, biochemical, small-molecule microarray, residues 1-88, 635 nm (AID 1129). The settings on record: small-molecule microarray binding, fluorescence 635 nm; higher = more signal.
Test [11] addresses Focal adhesion kinase 1 (Homo sapiens) (UniProt Q05397). Kind of test: PTK2 protein binding on printed compound slides – biochemical, small-molecule microarray, 635/667 nm fluorescence, BSA, DTT, primary screen (AID 1130).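 Further: composite of spot emission at 667 nm and signal to noise over triplicate slides.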 The settings on record: 635 nm fluorescence, higher = more signal.
Test [12] concerns Fibrinogen (Alexa647-labelled). As to the kind of experiment: Alexa647-fibrinogen binding to printed small molecules – biochemical, small-molecule microarray, 635/667 nm fluorescence, artefact control for SMM control-protein annotation, profiling panel (AID 1131).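 Further: z-score merges 667 nm fluorescence with per-spot signal-to-noise over triplicate slides.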 To be noted: fibrinogen-A647 binding fluorescence, higher = more signal.
For test [13], the target named is Follistatin (Homo sapiens) (UniProt P19883). As to the kind of experiment: FST protein binding to printed compounds – biochemical, small-molecule microarray, 635/667 nm fluorescence, primary screen (AID 1132). To be noted: 635 nm fluorescence, higher = more signal.
The target of test [14] is Fibroblast growth factor 2 (Homo sapiens) (UniProt P09038). Kind of test: basic fibroblast growth factor binding to printed compounds – biochemical, small-molecule microarray, 635/667 nm fluorescence, primary screen (AID 1133). The settings on record: FGF2, fluorescence 635/667, higher = more signal.
The nature of test [15]: JC-1 mitochondrial potential readout, lung cancer cells – cell-based, A549, JC-1 fluorescence, basal, 24 h, 100 nL, profiling panel (AID 1138).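 Further: A549 lung adenocarcinoma cells under basal conditions with no added stimulus; test concentration not given here.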 To be noted: higher = more signal.
For a further test, the system named is Lefty1. Kind of test: Lefty1 protein binding to printed compounds – biochemical, small-molecule microarray, 635/667 nm fluorescence, primary screen (AID 1139). To be noted: fluorescence 635/667, higher = more signal.
Test [16] deals with wheat germ agglutinin (Triticum aestivum), Alexa647-labelled. As to the kind of experiment: Alexa647-WGA lectin binding to printed small molecules – biochemical, small-molecule microarray, 635/667 nm fluorescence, artefact control for SMM control-protein annotation, profiling panel (AID 1140).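 Further: score merges 667 nm feature emission with signal to noise over triplicate slides.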 To be noted: WGA-A647 binding, 635 nm fluorescence, higher = more signal.
Test [17] concerns the target Luciferin 4-monooxygenase (Photinus pyralis) (UniProt P08659). As to the kind of experiment: inhibition of purified Photinus pyralis luciferase – biochemical, luminescence, purified enzyme, 2006 set, primary screen (AID 1141).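 Further: cell-free assay with purified firefly luciferase at 100 ng per well in PBS; test concentration not given here.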 To be noted: purified firefly luciferase, SteadyGlo luminescence, 30 min; higher = more signal, called active from +8 up or from −8 down.

The structures appear in SMILES notation. Calls of active or inactive are those of the source.

Sequence of Fibroblast growth factor 2 (Homo sapiens) (P09038 whole entry, looked up): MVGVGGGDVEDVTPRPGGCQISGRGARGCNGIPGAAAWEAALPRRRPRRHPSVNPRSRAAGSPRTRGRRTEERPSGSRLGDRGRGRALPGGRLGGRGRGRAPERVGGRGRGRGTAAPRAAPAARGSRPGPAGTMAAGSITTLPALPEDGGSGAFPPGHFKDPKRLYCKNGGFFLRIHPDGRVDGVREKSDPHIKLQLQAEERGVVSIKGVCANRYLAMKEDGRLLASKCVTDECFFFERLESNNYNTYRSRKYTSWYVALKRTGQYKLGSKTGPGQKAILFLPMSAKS
Sequence of Concanavalin-A (Canavalia ensiformis) (P02866 whole entry, looked up): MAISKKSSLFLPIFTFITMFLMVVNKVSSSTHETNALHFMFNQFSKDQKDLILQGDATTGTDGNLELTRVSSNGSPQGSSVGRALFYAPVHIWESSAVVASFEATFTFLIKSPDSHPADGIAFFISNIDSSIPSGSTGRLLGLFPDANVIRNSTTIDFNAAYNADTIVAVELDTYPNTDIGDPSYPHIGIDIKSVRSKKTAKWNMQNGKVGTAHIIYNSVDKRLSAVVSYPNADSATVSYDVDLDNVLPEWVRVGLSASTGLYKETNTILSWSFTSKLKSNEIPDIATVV
Sequence of Focal adhesion kinase 1 (Homo sapiens) (Q05397 whole entry, looked up): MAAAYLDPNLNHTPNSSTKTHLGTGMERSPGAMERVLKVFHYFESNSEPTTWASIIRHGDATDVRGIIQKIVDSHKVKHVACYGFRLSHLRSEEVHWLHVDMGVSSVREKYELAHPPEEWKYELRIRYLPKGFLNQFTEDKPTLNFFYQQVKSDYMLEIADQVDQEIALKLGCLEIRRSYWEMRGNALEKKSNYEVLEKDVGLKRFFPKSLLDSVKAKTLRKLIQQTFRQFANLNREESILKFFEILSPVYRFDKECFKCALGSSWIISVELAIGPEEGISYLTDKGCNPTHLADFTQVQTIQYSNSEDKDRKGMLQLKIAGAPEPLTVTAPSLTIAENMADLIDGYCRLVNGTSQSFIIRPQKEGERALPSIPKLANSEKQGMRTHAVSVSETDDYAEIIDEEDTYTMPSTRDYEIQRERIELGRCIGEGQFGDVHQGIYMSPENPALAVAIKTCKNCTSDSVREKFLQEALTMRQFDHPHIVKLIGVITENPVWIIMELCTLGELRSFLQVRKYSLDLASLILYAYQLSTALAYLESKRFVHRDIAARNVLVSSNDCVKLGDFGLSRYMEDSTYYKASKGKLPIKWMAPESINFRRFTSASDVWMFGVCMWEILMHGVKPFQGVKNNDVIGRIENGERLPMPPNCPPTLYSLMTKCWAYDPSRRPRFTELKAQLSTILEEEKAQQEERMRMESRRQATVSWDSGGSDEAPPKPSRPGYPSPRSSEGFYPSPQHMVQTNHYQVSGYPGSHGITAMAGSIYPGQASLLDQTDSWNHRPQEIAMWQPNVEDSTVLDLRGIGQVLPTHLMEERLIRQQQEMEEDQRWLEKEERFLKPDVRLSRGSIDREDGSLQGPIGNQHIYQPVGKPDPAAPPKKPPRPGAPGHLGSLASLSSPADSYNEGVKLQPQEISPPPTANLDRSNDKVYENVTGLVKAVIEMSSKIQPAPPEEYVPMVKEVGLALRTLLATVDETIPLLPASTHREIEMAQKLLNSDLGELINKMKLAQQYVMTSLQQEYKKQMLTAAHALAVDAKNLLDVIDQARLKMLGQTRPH
Sequence of Follistatin (Homo sapiens) (P19883 whole entry, looked up): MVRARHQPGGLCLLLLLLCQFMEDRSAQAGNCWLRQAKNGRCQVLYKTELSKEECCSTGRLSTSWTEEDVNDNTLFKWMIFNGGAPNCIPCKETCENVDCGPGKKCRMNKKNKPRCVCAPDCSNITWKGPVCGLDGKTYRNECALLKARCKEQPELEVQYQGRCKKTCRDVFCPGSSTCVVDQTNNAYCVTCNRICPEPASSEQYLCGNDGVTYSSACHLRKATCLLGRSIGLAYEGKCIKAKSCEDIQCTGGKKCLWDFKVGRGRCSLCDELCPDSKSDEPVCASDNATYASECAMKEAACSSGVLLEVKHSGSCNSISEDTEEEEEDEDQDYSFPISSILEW
Sequence of Luciferin 4-monooxygenase (Photinus pyralis) (P08659 whole entry, looked up): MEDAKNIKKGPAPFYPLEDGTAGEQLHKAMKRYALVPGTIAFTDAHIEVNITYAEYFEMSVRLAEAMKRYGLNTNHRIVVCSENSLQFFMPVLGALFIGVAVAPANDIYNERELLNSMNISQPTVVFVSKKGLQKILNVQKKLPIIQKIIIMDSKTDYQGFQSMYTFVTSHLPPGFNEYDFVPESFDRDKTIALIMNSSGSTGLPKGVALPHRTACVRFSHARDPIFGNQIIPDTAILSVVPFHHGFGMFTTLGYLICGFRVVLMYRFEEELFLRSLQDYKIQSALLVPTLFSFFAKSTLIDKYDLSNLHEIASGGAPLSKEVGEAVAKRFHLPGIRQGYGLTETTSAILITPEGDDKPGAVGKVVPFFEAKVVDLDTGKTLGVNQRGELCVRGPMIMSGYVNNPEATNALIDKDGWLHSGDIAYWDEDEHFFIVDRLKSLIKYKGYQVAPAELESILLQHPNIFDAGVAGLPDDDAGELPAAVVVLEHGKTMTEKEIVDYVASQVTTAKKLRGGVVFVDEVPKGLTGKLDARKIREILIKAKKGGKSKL
Sequence of Albumin (Bos taurus) (P02769 whole entry, looked up): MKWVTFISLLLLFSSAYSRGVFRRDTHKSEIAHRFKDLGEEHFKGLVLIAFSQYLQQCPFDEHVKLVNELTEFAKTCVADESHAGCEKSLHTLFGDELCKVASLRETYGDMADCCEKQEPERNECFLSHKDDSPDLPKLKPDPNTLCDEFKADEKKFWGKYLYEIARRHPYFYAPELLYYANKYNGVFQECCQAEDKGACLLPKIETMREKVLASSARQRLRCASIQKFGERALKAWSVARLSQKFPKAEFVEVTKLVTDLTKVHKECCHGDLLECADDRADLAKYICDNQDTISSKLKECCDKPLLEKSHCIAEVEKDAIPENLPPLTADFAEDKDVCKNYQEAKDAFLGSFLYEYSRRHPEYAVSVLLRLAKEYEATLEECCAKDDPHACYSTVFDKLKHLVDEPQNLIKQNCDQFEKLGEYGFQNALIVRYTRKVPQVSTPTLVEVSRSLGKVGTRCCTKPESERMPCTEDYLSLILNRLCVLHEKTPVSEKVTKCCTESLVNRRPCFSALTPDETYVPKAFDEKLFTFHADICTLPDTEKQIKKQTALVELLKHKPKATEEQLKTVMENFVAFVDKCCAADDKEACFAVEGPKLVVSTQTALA

For the compound `Cc1ccc(N2C(=O)c3ccccc3[C@@H](C(=O)NCC(F)(F)F)[C@@H]2c2ccc(CO)cc2)nc1`, the composite z-score with Albumin (Bos taurus) is -0.0791; in [2] it was -0.185; in test [3], -0.0674; in [4] it was 0.844; in [5], -0.786; in test [6], -0.415. The composite z-score in the test on Sam68 (KHDRBS1) was -1.85; in test [7], -2.4; in test [8], -1.9; in [9] it was -1.37; in test [10], -2.06; in [11] it was -0.589. Also, the composite z-score in [12] was -1.4; in [13], -2.06; in test [14], -0.59; in the test on Lefty1 it was -3.17; in test [16] it was -0.925. In test [1], the composite Z-score was 0.352 (inactive). Besides, the figures for the z-score in test [15] and in [17] were -0.913 and -0.642 (inactive), respectively.

With `C=CCc1cccc([C@@H]2[C@@H](C)CC[C@H]3C(=O)N4[C@H](c5cccc(CC=C)c5)[C@@H](C)CC[C@H]4C(=O)N23)c1`, the composite z-score with Albumin (Bos taurus) is 0.593; in [2] it was 0.0827; in [3] it was -0.0304; in test [4] it was 0.244; in test [5], 0.564; in test [6], 0.035. Further, the composite z-score in the test with Sam68 (KHDRBS1) was determined as 0.55; in test [7] it was 0.977; in [8], 1.03; in [9], 0.22; in test [10], 1.09; in [11], 0.19. In addition, the composite z-score in test [12] worked out at 0.991; in test [13], 1.28; in [14], 0.704; in the test on Lefty1, 0.644; in test [16], 0.846. Moreover, the composite Z-score in test [1] was 0.576 (inactive). The z-score in [15] is 3.36; in test [17], -0.744 (inactive).

Regarding `NC(=O)[C@H]1[C@@H]2C(=O)O[C@@H](c3ccccc3)[C@@H](c3ccccc3)N2[C@@H](c2ccc(O)cc2)[C@]12C(=O)Nc1ccc(C#CCCO)cc12`, the composite z-score is 0.0103 with Albumin (Bos taurus); -0.125 in test [2]; -0.0645 in test [3]; 0.72 in test [4]; -0.119 in [5]; 0.0482 in test [6]. Further, the composite z-score is -1.09 in the test on Sam68 (KHDRBS1); -0.92 in test [7]; -1.78 in [8]; 2.14 in [9]; -1.66 in test [10]; -0.574 in test [11]. The composite z-score in test [12] was -1.74; in test [13], -0.458; in test [14], -0.581; with Lefty1 it was -0.997; in test [16], -1.4. For the same compound, in test [1], the composite Z-score is 0.049 (inactive). Also, the z-score in test [15] is -1.14; in [17], -0.0824 (inactive).

As to `O=C1O[C@H](c2ccccc2)[C@H](c2ccccc2)N2[C@H]1[C@@H](C(=O)Nc1nc3ccccc3s1)[C@]1(C(=O)Nc3ccc(C#CC4=CCCCC4)cc31)[C@H]2c1ccccc1OCCO`, the composite z-score was 0.581 with Albumin (Bos taurus); 0.0452 in test [2]; -0.14 in test [3]; 0.23 in test [4]; 0.834 in test [5]; -0.189 in test [6]. Further, the composite z-score worked out at 1.3 with Sam68 (KHDRBS1); 0.497 in test [7]; 1 in test [8]; 0.485 in test [9]; 1.15 in test [10]; 0.66 in test [11]. In addition, the composite z-score is 0.797 in test [12]; 0.968 in [13]; 1.2 in [14]; 0.966 with Lefty1; -0.17 in [16]. For the same compound, the composite Z-score in test [1] was 0.329 (inactive). Moreover, the z-score in [15] is -2.27; in [17], -1.01 (inactive).

`C=CCN1C(=O)[C@@]2(Cc3ccccc3)N=C(c3ccc(OCCCO)cc3)O[C@H]2c2ccccc21`: the composite z-score with Albumin (Bos taurus) turned out to be 0.174; in test [2], 0.0635; in test [3] it was 0.2; in test [4] it was 0.622; in test [5], 2.83; in test [6], 0.66. Moreover, the composite z-score was found to be 1.29 in the test with Sam68 (KHDRBS1); 1.23 in test [7]; 1.15 in [8]; 1.69 in test [9]; 1.23 in test [10]; 0.665 in test [11]. The composite z-score in test [12] came to 0.578; in test [13] it was 1.39; in test [14], 1.08; in the test with Lefty1, 0.398; in test [16] it was 0.648. In addition, the composite Z-score in test [1] is 1.06 (inactive). For the same compound, the z-score in [15] is -0.993; in test [17], -5.51 (inactive).
